{
  "source": "PubChem BioAssay (Tox21)",
  "note": "Results filed as inconclusive are left out. Unmarked numbers belong to inactive results. Activity calls are given as the source filed them. Calls follow the shape of the dose curve; as a rule, active = well fitted cell-killing curve with a large enough effect in the repeat runs; inconclusive = weak or mixed curves; inactive = no such curve, though single readings can be large or run the other way. % is scaled to controls: 0 for no effect and ±100 for the full control effect.",
  "data": [
    {"test": "qHTS assay to identify small molecule antagonists of the androgen receptor (AR) signaling pathway - cell viability counter screen (AID 743033; also: nearly all actives have a fitted effect of over 45% in size)", "settings": "AR-bla HEK293 viability, CellTiter-Glo luminescence, 16 h; series mostly up to 58.5 µM; activity change, negative = cytotoxicity: at the top concentration", "text": "National Center for Advancing Translational Sciences [NCATS]\nNIH Chemical Genomics Center [NCGC]\nU.S. Environmental Protection Agency [EPA]\nNational Institutes of Environmental Health Sciences [NIEHS]\nNational Toxicology Program [NTP]\nU.S. Food and Drug Administration [FDA]\nAndrogen receptor (AR), a nuclear hormone receptor, plays a critical role in AR-dependent prostate cancer and other androgen related diseases. Endocrine disrupting chemicals (EDCs) and their interactions with steroid hormone receptors like AR may cause disruption of normal endocrine function as well as interfere with metabolic homeostasis, reproduction, developmental and behavioral functions. To identify the compounds that inhibit AR signaling, GeneBLAzer AR-UAS-bla-GripTite cell line (Invitrogen, Carlsbad, CA, USA) containing a beta-lactamase reporter gene under control of an Upstream Activator Sequence (UAS) stably integrated into HEK293 cells was used to screen the Tox21 10K compound library. The cytotoxicity of the Tox21 compound library against the AR-bla cell line was tested in parallel by measuring the cell viability using CellTiter-Glo assay in the same wells.\nTox21 Assay Protocol Summary:\nAR-bla cells were dispensed at 2,000 cells/5 uL of assay medium per well into black wall/clear-bottom 1536-well plates using a Multidrop Combi (ThermoFisher Scientific, Waltham, MA) dispenser. After the assay plates were incubated at a 37C and 5% CO2 for 4 hr, 23 nL of compounds dissolved in DMSO, positive controls or DMSO only was transferred to the assay plate by a Pintool station (Kalypsys, San Diego, CA), followed by addition of 1 uL of agonist (R1881) in culture medium using a Bioraptr Flying Reagent Dispenser (FRD) workstation (Beckman Coulter, Indianapolis, IN, USA). The plates were incubated at a 37C and 5% CO2 for 16 h. After 1 uL of LiveBLAzerTM B/G FRET substrate was added using a Bioraptr FRD, the plates were incubated at room temperature for 2 h and fluorescence intensity was measured by an Envision plate reader (PerkinElmer, Shelton, CT). For cell viability readout that measures cytotoxicity, 4 ul/well of CellTiter-Glo reagent was added into the assay plates using a Bioraptr FRD. After 30 min incubation at room temperature, the luminescence intensity in the plates was measured using a ViewLux (PerkinElmer) plate reader.", "values": [
      {"molecule": "C[C@@H](CN1CC(=O)NC(=O)C1)N1CC(=O)NC(=O)C1", "activity change, negative = cytotoxicity": "-0.409%"},
      {"molecule": "COc1cc(OC)cc(OC)c1", "activity change, negative = cytotoxicity": "-29.8%"},
      {"molecule": "CC(=O)OC/C=C(/C)CCC=C(C)C", "activity change, negative = cytotoxicity": "4.47%"},
      {"molecule": "C=C(C)C(=O)OCCOC1CC2CC1C1C=CCC21", "note": "(stereo not given)", "activity change, negative = cytotoxicity": "2.95% [at 78.9 µM]"},
      {"molecule": "CC(=O)OC1CCC(C(C)(C)C)CC1", "note": "(stereo not given)", "activity change, negative = cytotoxicity": "0.986%"},
      {"molecule": "Cc1cc(N)no1", "activity change, negative = cytotoxicity": "3.57% [at 78.9 µM]"},
      {"molecule": "CC(=O)Nc1ccc(S(=O)(=O)Nc2cc(C)on2)cc1", "activity change, negative = cytotoxicity": "0.504%"},
      {"molecule": "Nc1ccc(C(=O)NCC(=O)O)cc1", "activity change, negative = cytotoxicity": "-1.63% [at 27 µM]"},
      {"molecule": "COCc1nnc(-c2ccc[n+]([O-])c2)n1-c1c(Cl)c(Cl)cc2[nH]c(=O)c(=O)[nH]c12", "activity change, negative = cytotoxicity": "-2.47%"},
      {"molecule": "CCCCCCC(O)CO", "note": "(stereo not given)", "activity change, negative = cytotoxicity": "0.896%"},
      {"molecule": "CC(C)(O)CCCC1=CCC(C=O)CC1", "note": "(stereo not given)", "activity change, negative = cytotoxicity": "0.0422% [at 78.9 µM]"},
      {"molecule": "Nc1nc(Cl)cc(Cl)n1", "activity change, negative = cytotoxicity": "6.97%"},
      {"molecule": "O=S(=O)(O)c1ccc(Cl)cc1", "activity change, negative = cytotoxicity": "2.09%"},
      {"molecule": "O=C(O)COc1ccc2ccccc2c1", "activity change, negative = cytotoxicity": "4.11%"},
      {"molecule": "BrCCOc1ccccc1", "activity change, negative = cytotoxicity": "2.75% [at 78.9 µM]"},
      {"molecule": "CC(=O)c1ccc2ccc3ccccc3c2c1", "activity change, negative = cytotoxicity": "-15.8%"},
      {"molecule": "O=C(O)/C=C(\\CC(=O)O)C(=O)O", "activity change, negative = cytotoxicity": "-3.28%"},
      {"molecule": "CC(C)(C)NCC(O)COc1cccc2c1CCC(=O)N2", "note": "(stereo not given)", "activity change, negative = cytotoxicity": "-5.6% [at 27 µM]"},
      {"molecule": "CCCCCCCCS(=O)(=O)O", "activity change, negative = cytotoxicity": "-0.614% [at 78.9 µM]"},
      {"molecule": "C=CC(=O)CC", "activity change, negative = cytotoxicity": "-5.68% [at 78.9 µM]"},
      {"molecule": "CC1=C(O)C(=O)CO1", "activity change, negative = cytotoxicity": "10.8%"},
      {"molecule": "CC[N+](C)(CC)CC", "activity change, negative = cytotoxicity": "2.44%"},
      {"molecule": "CCCCCCCCCCCCCCCCN(C)C", "activity change, negative = cytotoxicity": "-5.02% [at 7.04 µM]"},
      {"molecule": "CCCCN1C(=O)c2ccccc2C1=O", "activity change, negative = cytotoxicity": "-27.9% [at 78.9 µM]"},
      {"molecule": "N#CC1(N)CCCCC1", "activity change, negative = cytotoxicity": "-0.614% [at 78.9 µM]"},
      {"molecule": "CC12CCCC=C1C(=O)OC2=O", "note": "(stereo not given)", "activity change, negative = cytotoxicity": "-4.21%"},
      {"molecule": "CC(C)=CCC/C(C)=C\\C#N", "activity change, negative = cytotoxicity": "1.01%"},
      {"molecule": "C[C@@H]1NC(=O)[C@@H](N)CNC(=O)[C@H](C2CCNC(N)=N2)NC(=O)/C(=C/NC(N)=O)NC(=O)[C@H](CNC(=O)C[C@@H](N)CCCN)NC1=O", "note": "(stereo not given in full)", "outcome": "inactive"},
      {"molecule": "O=C(O)CCC(=O)Nc1ccc(S(=O)(=O)Nc2nccs2)cc1", "activity change, negative = cytotoxicity": "-17.7% [at 27 µM]"},
      {"molecule": "C=CCOC(=O)CCCCCCCC", "activity change, negative = cytotoxicity": "1.44% [at 78.9 µM]"},
      {"molecule": "CCCCN=C(N)N=C(N)N", "activity change, negative = cytotoxicity": "-5.19%"},
      {"molecule": "CC(C)(C)C(=O)CCc1ccc(Cl)cc1", "activity change, negative = cytotoxicity": "2.85%"},
      {"molecule": "CCO/C=C1\\N=C(c2ccccc2)OC1=O", "activity change, negative = cytotoxicity": "-0.115%"},
      {"molecule": "CCCCCCCCC1CO1", "note": "(stereo not given)", "activity change, negative = cytotoxicity": "2.71% [at 78.9 µM]"},
      {"molecule": "CC(=O)OCC(=O)[C@@]1(O)CC[C@H]2[C@@H]3CCC4=CC(=O)C=C[C@]4(C)[C@H]3[C@@H](O)C[C@@]21C", "activity change, negative = cytotoxicity": "-5.56%"},
      {"molecule": "CCCCCCCCOCCC#N", "activity change, negative = cytotoxicity": "-9.1%"},
      {"molecule": "O=C(O)P(=O)(O)O", "activity change, negative = cytotoxicity": "-28.9%"},
      {"molecule": "CCCCCCCC(=O)N(C)C", "activity change, negative = cytotoxicity": "2.35%"},
      {"molecule": "CCCCCCCCCCCCCCBr", "activity change, negative = cytotoxicity": "-1.99% [at 78.9 µM]"},
      {"molecule": "CCOC(=O)COc1ccc2c(C)c(CCN(CC)CC)c(=O)oc2c1Cl", "activity change, negative = cytotoxicity": "4.38%"}
    ]}
  ]
}
